The list is not random: actives were taken first. Their share in the collection is about 3.3%.
Pol III holo inh = DNA polymerase III holoenzyme inhibition. reconstituted DNA polymerase III holoenzyme replication, biochemical. Potency, µM (titrated, usually from 57.1 µM), for inactives: at the top dose activity change, negative = inhibition. hit rate 0.25% among 71,000. AID 603; also: potency is read from the fitted curve at half-maximal effect; % is scaled to controls: 0 for no effect and ±100 for the full control effect
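Reconstituted *E. coli* holoenzyme (0.35 nM Pol III, 1 nM beta, 154 nM SSB, 2 nM primase) was preincubated with compound for 15 min at RT. Synthesis on 1.4 nM ssM13Gori ran 35 min, then was stopped with PicoGreen/EDTA and read as dsDNA fluorescence.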
ALOX15 inhib = blocks human 15-lipoxygenase activity. P16050. purified 15hLO-1, xylenol orange hydroperoxide absorbance. Potency, µM (top dose mostly 57.1 µM), for the others: at the top dose activity change, negative = inhibition, most hits filed as inhibitors. hit rate 1.4% among 74,000. AID 887; also: potency is read from the fitted curve at half-maximal effect; % is scaled to controls: 0 for no effect and ±100 for the full control effect; nearly all actives have a fitted effect of over 55% in size
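Quantitative HTS in 25 mM Hepes pH 7.5 containing 0.01% Triton X-100: human 15hLO-1 at 40 nM, arachidonic acid at 50 uM, 6 min turnover. Product quantified via ferrous oxidation/xylenol orange, 573:405 nm absorbance ratio.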
Tau filament bind = binders of human tau filaments; recombinant tau filaments, thioflavin S fluorescence, 15 h; filaments grown with octadecylsulfate alongside compound; Potency, µM (highest dose often 57.1 µM), without a hit: at the top dose activity change, negative = inhibition; AID 596; hit rate 2% among 71,000; P10636;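 also: potency is read from the fitted curve at half-maximal effect; % is scaled to controls: 0 for no effect and ±100 for the full control effect; actives lower thioflavin S fluorescence by blocking filaments or displacing dye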
Target sequence (P10636 whole entry, looked up): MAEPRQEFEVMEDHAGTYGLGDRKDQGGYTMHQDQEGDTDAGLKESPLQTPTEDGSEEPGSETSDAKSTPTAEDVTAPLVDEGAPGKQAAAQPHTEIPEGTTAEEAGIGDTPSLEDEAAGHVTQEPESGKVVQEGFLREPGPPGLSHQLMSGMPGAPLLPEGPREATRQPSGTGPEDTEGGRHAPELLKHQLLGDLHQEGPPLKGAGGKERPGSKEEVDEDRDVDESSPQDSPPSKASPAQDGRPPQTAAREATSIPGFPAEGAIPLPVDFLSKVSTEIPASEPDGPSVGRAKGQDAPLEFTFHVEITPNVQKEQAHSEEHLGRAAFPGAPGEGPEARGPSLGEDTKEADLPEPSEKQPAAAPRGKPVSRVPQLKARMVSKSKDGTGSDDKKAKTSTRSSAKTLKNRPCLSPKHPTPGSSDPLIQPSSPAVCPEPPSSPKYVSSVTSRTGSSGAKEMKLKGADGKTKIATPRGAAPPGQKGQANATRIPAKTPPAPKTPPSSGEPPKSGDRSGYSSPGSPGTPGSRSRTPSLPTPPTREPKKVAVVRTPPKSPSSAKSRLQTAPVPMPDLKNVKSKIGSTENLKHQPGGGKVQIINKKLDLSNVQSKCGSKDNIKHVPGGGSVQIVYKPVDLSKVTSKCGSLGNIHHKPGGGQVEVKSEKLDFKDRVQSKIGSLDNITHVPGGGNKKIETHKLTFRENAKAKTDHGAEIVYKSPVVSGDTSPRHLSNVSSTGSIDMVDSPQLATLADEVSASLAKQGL
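Thioflavine S fluorescence (ex 450, em 510 nm) reports filaments formed from 1 uM human tau plus 30 uM ODS over 15 h at 37 C (10 mM HEPES pH 7.4, 100 mM NaCl, 5 mM DTT); compounds displacing dye or blocking filaments lower signal.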
YjeE inh = YjeE (TsaE) inhibition, E. coli. P0AF67. purified YjeE enzyme, qHTS inhibition assay. Potency, µM. hit rate 0.05% among 71,000. AID 605
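Purified YjeE (10 uM) with BODIPY Texas Red-labeled ADP probe (2 uM); compounds pin-transferred, 15 min at room temperature. Binding inhibition read as decreased fluorescence polarization; ADP titration as control.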
Hsp90 Hop PPI = changes Hsp90-Hop TPR2A binding signal, up or down. Potency, µM (top dose mostly 57 µM), inactives show top-dose activity change, negative = inhibition. AlphaScreen TPR2A-His6 binding biotin-Hsp90 C-terminal peptide. hit rate 0.44% among 71,000; active = well fitted curve in either direction with a large enough effect; inconclusive = small, poorly fitted or top-dose-only effect, or another doubt; also: potency is read from the fitted curve at half-maximal effect; % is scaled to controls: 0 for no effect and ±100 for the full control effect
An asterisk follows results filed as active; i = inactive; ? = inconclusive; nt = not tested or not shown; ! = not confirmed by another sample; [ ] = remark or other dose. Unless noted, calls follow the shape of the dose curve; as a rule, active = well fitted curve in the direction sought with a large enough effect; inconclusive = small, poorly fitted or top-dose-only effect, or another doubt; inactive = no such curve, though single readings can be large; an effect the other way counts as inactive or inconclusive.

SMILES | Pol III holo inh | ALOX15 inhib | Tau filament bind | YjeE inh | Hsp90 Hop PPI
COc1ccc(NC(=O)Nc2ccc3c(c2)N(C)C(=O)CS3)cc1OC | -4.8% | -24.5% | 20µM* | i | -14.5%
CC(C)CNC1=CC(=O)CC(c2ccco2)C1 (stereo not drawn) | -8.3% | 10µM* | -23.3% | i | -4.6%
NNC(=O)CCSc1ccccc1 | -2.8%[11.4 µM] | 7.7%[11.4 µM] | 3.6%[11.4 µM] | i | -3.1%[11 µM]
O=S(=O)(O)c1ccc(N=Nc2ccccc2)cc1 | -6.4%[11.4 µM] | 5.6%[11.4 µM] | 2.8%[11.4 µM] | i | -2.6%[11 µM]
CCOC(=O)c1cnc2c(C#N)c(C)nn2c1-c1ccccc1 | -5.7% | ? | 15.8µM* | i | -4.3%[2.3 µM]
N#CC1=C(N)Oc2c(ccc3cccnc23)C1c1cccnc1 (stereo not drawn) | -12.3% | ? | -10.2% | i | 31.6µM*
CCC(C)n1c(-c2cccs2)nc2nc3ccccc3nc21 (stereo not drawn) | 4.4% | -12.2% | 12.6µM* | i | 11.1%
CCCN(CCC)C(=O)SCC | 2.7% | 1.4% | 4.1% | i | -1.7%
O=c1cc(-c2ccccc2O)oc2ccc3ccccc3c12 | 1.8% | 17.7%[25.6 µM] | ? | i | -2.7%
O=c1n(Cc2cc3c(cc2Cl)OCO3)c(=O)n2n1CC[C@H]1/C(=N\OC[C@@H](O)COCc3ccco3)[C@H]3O[C@@H]3[C@@H](O)[C@@H]12 | nt | 8.8%[11.4 µM] | nt | nt | nt
CN(C)c1ncc2nc(-c3cccs3)c(=O)n(Cc3cccs3)c2n1 | 8.9% | 2.0% | i | i | -5.3%
Oc1ccc(/C=C\c2cc(O)cc(O)c2)cc1 | 3.0% | ? | 31.6µM*! | i | -9.0%
COc1ccc2c(c1)c1nnc(SCC(=O)N3C(C)CCCC3C)nc1n2C (stereo not drawn) | -6.4% | 0.7% | 12.6µM* | i | 1.6%
C=CC(=O)CC | 4.8% | -3.2% | 2.9% | i | -6.0%
CC(=O)c1ccc(N2CCCCCC2)c(F)c1 | -3.9%[11.4 µM] | -4.1%[11.4 µM] | -0.1%[11.4 µM] | i | -0.7%[11 µM]
O=C1C=C(NCc2ccc(Cl)cc2)CC(c2ccco2)C1 (stereo not drawn) | -5.6% | -16.1% | -8.1% | i | -0.5%
CCOC(=O)N1CCN(C(=O)c2cnn3ccccc23)CC1 | -0.7% | 3.4% | 0.8% | 31.6µM* | -5.5%[2.3 µM]
O=C1CN(CC(=O)N2CCCCC2)c2ccccc2O1 | -3.6% | ? | 31.6µM* | i | -10.0%
COc1ccccc1-c1nc(NCc2cnc(C)cn2)c2ccccc2n1 | -10.3% | 15.8µM* | ? | i | ?
COc1ccc2oc(C(=O)c3ccccc3)c(NC(=O)CN3CCN(C)CC3)c2c1 | -7.2% | -3.9% | 3.98µM* | i | -5.2%
COc1ccccc1CNc1nc(-c2ccccc2OC)nc2ccccc12 | -4.0% | ? | 3.98µM* | i | -10.2%
O=C(c1cc(Br)ccc1O)c1cc(Br)ccc1O | -8.7%[11.4 µM] | ? | ? | i | -3.3%[11 µM]
Nc1nc(-c2cc(-c3cccc4ccccc34)nc(N)n2)cc(-c2cccc3ccccc23)n1 | -3.6%[11.4 µM] | 8.0%[11.4 µM] | 6.2%[11.4 µM] | i | 1.4%[11 µM]
Cc1ccc(N=Nc2c(O)c(S(=O)(=O)O)cc3cc(S(=O)(=O)O)ccc23)c(C)c1 | -14.7%[11.4 µM] | 6.3%[11.4 µM] | -9.0%[11.4 µM] | i | -23.6%[11 µM]
O=C1CC(Nc2ccc(N3CCOCC3)cc2)C(=O)N1c1ccccc1F (stereo not drawn) | -7.4% | 20µM* | -12.4% | i | -9.0%
SMILES | Pol III holo inh | ALOX15 inhib | Tau filament bind | YjeE inh | Hsp90 Hop PPI
Cc1ccc(Oc2cc(C)nc(-c3ccccc3O)n2)cc1 | -1.1% | 2.8% | 8.7% | i | 23.2%
CCOC(=O)C1CCN(c2nc3cc(OC)ccc3cc2C#N)CC1 | 0.4% | -18.7% | -6.4% | i | 25.1µM*
Cc1ccc(NC(=O)C2CC=CCC2C(=O)N2CCCCC2)cc1 (stereo not drawn) | -2.0% | -1.8% | -0.9% | i | -1.4%
FC(F)(F)c1ccccc1-c1nccc(-n2ccnc2)n1 | -2.8% | ? | -5.2% | i | 7.0%
COc1ccc(-c2ccc3c(n2)CCCN3C[C@H](O)CN2CCCc3nc(-c4ccc(Br)cc4)ccc32)cc1 | nt | -7.5%[11.4 µM] | nt | nt | nt
CC1=CC(=O)CC(C)(C)[C@]1(O)/C=C\C(C)=C\C(=O)O | -2.9%[11.4 µM] | 0.4%[11.4 µM] | -12.1%[11.4 µM] | i | -1.7%[11 µM]
COC(=O)C1=C(C)NC(C)=C(C(=O)OCCSc2ccccc2)[C@@H]1C | -1.3% | -10.8%[25.6 µM] | ? | i | 39.8µM*
CCOC(=O)[C@@H](O)Cc1cnc2ccccc2n1 | -2.8%[11.4 µM] | -0.9%[11.4 µM] | 5.01µM* | i | -2.4%[11 µM]
CO[C@H]1/C=C/O[C@@]2(C)Oc3c(C)c(O)c4c(O)c(c5c(c4c3C2=O)NC2(CCN(CC(C)C)CC2)N=5)=NC(=O)/C(C)=C\C=C\[C@H](C)[C@H](O)[C@@H](C)[C@@H](O)[C@@H](C)[C@H](OC(C)=O)[C@@H]1C | -5.0% | ? | 0.398µM* | i | -12.8%
CN(C)C1CCN(C(=O)c2ccc(-n3c(=O)c(=O)[nH]c4ccccc43)cc2)C1 (stereo not drawn) | nt | -5.7% | nt | nt | nt
N#Cc1cc2c(nc1SCc1cccnc1)CCC2 | -3.8% | 0.1% | 3.7% | i | 4.1%
O=C(O)CN(CCN(CC(=O)O)CC(=O)O)CC(=O)O.[Cu] | -7.2%[11.4 µM] | 0.4%[11.4 µM] | -6.1%[11.4 µM] | i | 1.4%[11 µM]
CN1C2CC(OC(=O)C(CO)c3ccccc3)C[C@@H]1[C@H]1OC21 (stereo partly drawn) | nt | -3.2% | nt | nt | nt
Cc1noc(C)c1-c1nc(NCc2cccs2)c2ccccc2n1 | 0.4% | 12.6µM* | 83.4% | i | -6.6%
O=C(CSc1nnc(COc2ccc(Cl)cc2)o1)N1CCN(c2ccccc2)CC1 | 2.0% | 8.9% | 65.1% | i | 3.2%
Cn1nnnc1SCc1ccc(C(=O)Nc2nccs2)cc1 | -11.0% | ? | 2.51µM* | i | -1.2%
COC(=O)c1c(C(=O)OC)n(CCCN)c2ccc(C)cc12 | -1.5% | 1.0% | -8.0% | i | -2.5%
CCc1cc(C(=O)COc2ccccc2F)c(O)cc1O | -1.0% | 12.6µM* | -18.2% | i | -7.5%
COc1ccc(OC)c(S(=O)(=O)Nc2ccc(O)c(Sc3ncn[nH]3)c2)c1 | -4.9% | 12.6µM* | 11.8% | i | -5.3%
C[C@@]12C[C@H](O)[C@@H]3[C@H](CCC4=CC(=O)CC[C@]43C)[C@H]1CC[C@@H]2c1csc(-c2ccccc2)n1 | 11.1%[11.4 µM] | 14.3%[11.4 µM] | 33.7%[11.4 µM] | i | -3.2%[11 µM]
CCOc1ccc(NC(=O)Nc2ccc3nccnc3c2)cc1 | -1.8% | -10.8% | 25.1µM* | i | -5.3%
CC(C)CC(/C(O)=C(\C#N)c1nc2ccccc2[nH]1)N1C(=O)c2ccccc2C1=O (stereo not drawn) | -2.7% | -3.8% | 12.6µM* | i | -15.3%
O=C1Nc2ccccc2C1=Nc1cccc2ncccc12 | -10.8%[11.4 µM] | -2.5%[11.4 µM] | 3.0%[11.4 µM] | i | 0.1%[11 µM]
O=c1cc(-c2ccc(O)c(O)c2)oc2cc(O[C@@H]3O[C@@H](CO)[C@@H](O)[C@@H](O)[C@H]3O)cc(O)c12 | 1µM* | nt | ? | i | -5.3%
CC(C)(C)C1CCC2(CC1)C(C#N)=C(SCC(=O)NC1CCCCC1)NC(=O)C2C#N (stereo not drawn) | -6.5% | -10.0% | 12.6µM* | i | -5.4%
CCCCNc1nc(C)nc2c1nc(-c1ccccc1)n2CCN1CCCCC1 | -5.9% | 12.6µM* | 58.8% | i | -7.4%
Cc1cc(C)cc(O)c1 | -7.3% | 2.2% | 4.4% | i | -4.8%
